{"source": "PubChem BioAssay (Tox21)", "note": "Records with an inconclusive call do not appear. Active and inactive are the calls of the source. The call rests on the fitted dose curve; in most records, active means well fitted cell-killing curve with a large enough effect in the repeat runs; inconclusive means weak or mixed curves, or effect the other way; inactive means flat fitted curve, though single readings scatter. On the % scale 0 is the no-effect control and ±100 the full control effect; potency means the concentration at half of the fitted maximal effect.", "data": [{"experiment": "qHTS assay to identify small molecule agonists of the sonic hedgehog signaling (Shh) pathway - cell viability counter screen (AID 1259366); further: nearly all actives have a fitted effect of over 50% in size", "conditions": "NIH/3T3 Gli1-Luc viability, CellTiter-Fluor, 24 h; series mostly up to 92.4 µM; viability change, negative = cytotoxic: at the top concentration", "from_the_text": "National Center for Advancing Translational Sciences [NCATS]\nNIH Chemical Genomics Center [NCGC]\nU.S. Environmental Protection Agency [EPA]\nNational Institutes of Environmental Health Sciences [NIEHS]\nNational Toxicology Program [NTP]\nU.S. Food and Drug Administration [FDA]\nThe sonic hedgehog (Shh) pathway is essential for normal embryonic development. Dysregulation of the Shh pathway can cause severe developmental defects in organs. Therefore chemicals that interfere with the pathway are potential developmental toxicants. A cell line designated 3T3Gli1-Luc (DMB/OARSA/CFSAN/FDA, Laurel, MD), a NIH/3T3 derived clone containing stably integrated Gli1-Luc reporter is used to detect chemical interference of the Shh pathway, by changes in the expression of the firefly Luc gene under the control of the Gli1 transcriptional response element. This cell line was used to screen Tox21 libraries for identifying and prioritizing the potential developmental toxicants that interfere Shh pathway. The cytotoxicity of the compounds was tested in parallel by measuring the cell viability using CellTiter-Fluor assay system (Promega, Madison, WI) in the same wells.\nTox21 Assay Protocol Summary:\n3T3 Gli1-Luc cells were dispensed at 2,000 per well in 5uL of culture medium into white solid bottom 1536-well plates (Greiner Bio-One, Monroe, NC) using a Multidrop Combi (Thermo Scientific, Waltham, MA) dispenser. The assay plates were incubated at 37 C and 5% CO2 for 4hr, and then 23nL of compounds dissolved in DMSO and positive control were transferred using a Pintool station (Wako, San Diego, CA). The assay plates were incubated at 37C and 5% CO2 for 24hr. For viability read, after 23hr of compound treatment, 1uL of CellTiter-Fluor reagent (Promega Corporation, Madison, WI) was added to each well of the assay plates using Flying Reagent Dispenser (FRD, Aurora Discovery, San Diego, CA) and incubated the assay plates at 37C for 1hr. The fluorescence signal was quantified using a ViewLux plate reader (Perkin Elmer, Shelton, CT).", "values": [{"compound": "CC(C)CC(=O)C1C(=O)c2ccccc2C1=O", "viability change, negative = cytotoxic": "0.0404% (inactive)"}, {"compound": "O=[N+]([O-])c1cccc(S(=O)(=O)O)c1", "viability change, negative = cytotoxic": "2.23% (inactive)"}, {"compound": "CCCCC(CC)COC(=O)COc1ccc(Cl)cc1Cl", "note": "(stereo not given)", "viability change, negative = cytotoxic": "-6.04% (inactive)"}, {"compound": "C/C=C(/C(=C/C)c1ccc(OC(C)=O)cc1)c1ccc(OC(C)=O)cc1", "viability change, negative = cytotoxic": "-0.204% [at 42.5 µM] (inactive)"}, {"compound": "C=C1[C@H]2CC[C@@H]3[C@H]2C(C)(C)CCC[C@]13C", "viability change, negative = cytotoxic": "1.04% (inactive)"}, {"compound": "Cc1cccc(C)c1NC(=O)CN(CC(=O)O)CC(=O)O", "viability change, negative = cytotoxic": "2.53% [at 42.5 µM] (inactive)"}, {"compound": "C=C(C)C(=O)OCCOCC", "viability change, negative = cytotoxic": "-3.76% (inactive)"}, {"compound": "O=C(O)CC(=O)C(=O)O", "viability change, negative = cytotoxic": "-4.5% (inactive)"}, {"compound": "CC(C)(CO)[N+](=O)[O-]", "viability change, negative = cytotoxic": "6.97% (inactive)"}, {"compound": "Nc1ncn([C@H]2C[C@H](O)[C@@H](CO)O2)c(=O)n1", "viability change, negative = cytotoxic": "-22.7% [at 42.5 µM] (inactive)"}, {"compound": "c1ccc(CNCCNCc2ccccc2)cc1", "viability change, negative = cytotoxic": "19% [at 42.5 µM] (inactive)"}, {"compound": "CO[C@@H]1[C@H](OC(=O)/C=C/C=C/C=C/C=C/C(=O)O)CC[C@]2(CO2)[C@H]1[C@@]1(C)O[C@@H]1CC=C(C)C", "viability change, negative = cytotoxic": "0.874% (inactive)"}, {"compound": "C[C@@H](c1ncncc1F)C(O)(Cn1cncn1)c1ccc(F)cc1F", "note": "(stereo not given in full)", "viability change, negative = cytotoxic": "2.41% [at 42.5 µM] (inactive)"}, {"compound": "CCc1c(C(=O)NN2CCCCC2)nn(-c2ccc(Cl)cc2Cl)c1-c1ccc(Br)cc1", "viability change, negative = cytotoxic": "-1.85% (inactive)"}, {"compound": "ClCCOCCOCCCl", "viability change, negative = cytotoxic": "1.97% (inactive)"}, {"compound": "CCCCC1=NC2(CCCC2)C(=O)N1Cc1ccc(-c2ccccc2-c2nn[nH]n2)cc1", "Potency": "4.22 µM (active)"}, {"compound": "O=C(O)c1ccc(-n2nc(-c3ccccc3O)nc2-c2ccccc2O)cc1", "viability change, negative = cytotoxic": "15.6% [at 42.5 µM] (inactive)"}, {"compound": "CCCCOC(=O)CCCCCCCC(=O)OCCCC", "viability change, negative = cytotoxic": "0.237% (inactive)"}, {"compound": "COc1ccc(-c2nc3ccc(C4=NNC(=O)CC4C)cc3[nH]2)cc1", "note": "(stereo not given)", "viability change, negative = cytotoxic": "-1.24% [at 42.5 µM] (inactive)"}, {"compound": "Nc1c(CC(=O)O)cccc1C(=O)c1ccc(Br)cc1", "viability change, negative = cytotoxic": "-5.84% [at 42.5 µM] (inactive)"}, {"compound": "CCC(=O)O[C@]1(C(=O)CCl)[C@@H](C)C[C@H]2[C@@H]3CCC4=CC(=O)C=C[C@]4(C)[C@@]3(F)[C@@H](O)C[C@@]21C", "viability change, negative = cytotoxic": "7.98% [at 42.5 µM] (inactive)"}, {"compound": "C=CCOC(=O)CCC1CCCCC1", "viability change, negative = cytotoxic": "-3.58% (inactive)"}, {"compound": "CCOC(=O)C1=C[C@]2(CC)CCCN3CCc4c(n1c1ccccc41)[C@@H]32", "viability change, negative = cytotoxic": "-20.1% [at 42.5 µM] (inactive)"}, {"compound": "CCOC(=O)C(O)c1ccccc1", "note": "(stereo not given)", "viability change, negative = cytotoxic": "2.85% [at 42.5 µM] (inactive)"}, {"compound": "Cc1cccc(Nc2ccccc2)c1", "viability change, negative = cytotoxic": "-15.3% (inactive)"}, {"compound": "CCCCCCCC#N", "viability change, negative = cytotoxic": "19.9% (inactive)"}, {"compound": "Cc1cc(C(=O)O)ccc1[N+](=O)[O-]", "viability change, negative = cytotoxic": "0.895% (inactive)"}, {"compound": "C=C(C)C(=O)OCC", "viability change, negative = cytotoxic": "-14.4% (inactive)"}, {"compound": "CCOc1ccc(N=Nc2ccc(/C=C/c3ccc(N=Nc4ccc(OCC)cc4)cc3S(=O)(=O)O)c(S(=O)(=O)O)c2)cc1", "Potency": "30.2 µM (active)"}, {"compound": "COc1cc(Cl)c(OC)cc1N", "viability change, negative = cytotoxic": "-2.08% (inactive)"}, {"compound": "COc1ccc(S(=O)(=O)N2C(=O)[C@@](c3ccccc3OC)(N3C[C@H](O)C[C@H]3C(=O)N(C)C)c3cc(Cl)ccc32)c(OC)c1", "Potency": "8.63 µM (active)"}, {"compound": "CCCCCCCCCCCc1ccccc1", "viability change, negative = cytotoxic": "6.68% (inactive)"}, {"compound": "NS(=O)(=O)c1ccc(N2CCCCS2(=O)=O)cc1", "viability change, negative = cytotoxic": "-1.45% [at 42.5 µM] (inactive)"}, {"compound": "COC(=O)C1=C(C)NC(COC(N)=O)=C(C(=O)OC(C)C)C1c1cccc(Cl)c1Cl", "note": "(stereo not given)", "viability change, negative = cytotoxic": "-20% [at 42.5 µM] (inactive)"}, {"compound": "CN1CCC(N(Cc2cccs2)c2ccccc2)CC1", "viability change, negative = cytotoxic": "1.52% [at 42.5 µM] (inactive)"}, {"compound": "OC(C#CCN1CCCC1)(c1ccccc1)c1ccccc1", "viability change, negative = cytotoxic": "-24.2% [at 42.5 µM] (inactive)"}, {"compound": "CC(=O)NO", "viability change, negative = cytotoxic": "10.1% [at 42.5 µM] (inactive)"}, {"compound": "O=C(O)c1nc(Cl)c(Cl)c(Cl)c1Cl", "viability change, negative = cytotoxic": "-0.846% (inactive)"}, {"compound": "CCN(CC)CCNC(=O)c1cc(Br)c(N)cc1OC", "viability change, negative = cytotoxic": "-3.26% [at 42.5 µM] (inactive)"}, {"compound": "CCc1cc(C2=C(C(=O)O)N(c3ccccc3C(F)(F)F)S(=O)(=O)c3ccccc32)cc2c1OCO2", "Potency": "12.1 µM (active)"}]}]}
